As a reminder, the IC50 is the concentration that inhibits the measured activity by half.

IC50 data for five compounds are collected here from PubChem BioAssay AID2366 (The Scripps Research Institute Molecular Screening Center, 2010).

Unmarked numbers belong to inactive results.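 How the source made its calls: active means compounds picked for the later follow-up tests because of their potency and selectivity; inactive means compounds skipped in follow-up as weaker or less selective.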

A short description of the test: PME-1 inhibitor potency by in-gel ABPP, dose response, selectivity assay for PME-1 inhibitor project, cell lysate, mouse brain cytosol, FP-rhodamine (AID 2366). The settings on record: gel-based ABPP.
In the case of `N#C/C(=C\c1cccn1S(=O)(=O)c1cccc(C#N)c1)S(=O)(=O)c1ccc(F)cc1`, the IC50 was over 50 µM.
In the case of `CS(=O)(=O)/C(C#N)=C/c1cccn1S(=O)(=O)c1ccccc1` it was over 50 µM; in that of `N#C/C(=C\c1cccn1S(=O)(=O)c1cccc([N+](=O)[O-])c1)S(=O)(=O)c1ccc(F)cc1`, over 50 µM.
As to `CC(C)(C)S(=O)(=O)/C(C#N)=C/c1cccn1S(=O)(=O)c1ccccc1`, the IC50 is over 50 µM.
For the compound `CS(=O)(=O)/C(C#N)=C/c1cccn1S(=O)(=O)c1ccc([N+](=O)[O-])cc1`, the IC50 is over 50 µM.
